Our source for the Potency and outcome values is PubChem BioAssay (Tox21).

Assay [1] is described as follows: qHTS assay for small molecules that induce genotoxicity in human embryonic kidney cells expressing luciferase-tagged ATAD5 (AID 651632). Further: nearly all actives have a fitted effect of over 15% in size. In outline:
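Test compounds were delivered by pin tool onto HEK293T reporter cells (2,000/well) expressing ATAD5 fused to luciferase. After 16 hr at 37C, 5% CO2, Amplite was added for 30 min at room temperature and luminescence was measured.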
(In qHTS, concentration-response curves come from the screen itself.)

A short description of assay [2]: qHTS assay to test for compound auto fluorescence at 590 nm (red) in HepG2 cells (AID 720674). In outline:
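Rose Bengal sodium served as the red fluorophore standard. HepG2 monolayers (overnight attachment, MEM with 10% FBS) were exposed to test compounds for 1 hr at 37 C and read at Ex 540/Em 590 nm.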

The nature of assay [3]: qHTS assay to test for compound auto fluorescence at 460 nm (blue) in HEK293 cells (AID 720678). In outline: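 Blue read-out at excitation 405 nm and emission 460 nm follows overnight compound exposure of HEK293 cells at 37C in 5% CO2. Activity is given as auto fluorescence equivalency to triamterene.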
The nature of assay [4]: qHTS assay to test for compound auto fluorescence at 590 nm (red) in HEK293 cells (AID 720679). The gist of the method: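 Red channel, Ex/Em 540/590nm; signal expressed as equivalency to Rose Bengal sodium. HEK293, 2,000 cells/well, 10% dialyzed FBS; 23 nL compound pinned after 4-5 hr attachment; overnight 37C/5% CO2 before reading.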
Assay [5] in a line: qHTS assay to test for compound auto fluorescence at 460 nm (blue) in HepG2 cells (AID 720687). In outline:
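Cells (2,000/well in MEM with 10% FBS) attached overnight at 37 C, then were exposed to compound or DMSO for 1 hr at 37 C, 5% CO2. Fluorescence read at Ex/Em 405/460 nm, expressed as triamterene-equivalent signal.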

Assay [6] addresses Glucocorticoid receptor (Homo sapiens) (UniProt P04150). The assay can be described thus: qHTS assay to identify small molecule agonists of the glucocorticoid receptor (GR) signaling pathway (AID 720691; active means well fitted activation curve with a large enough effect in the signal ratio in the repeat runs, not every such curve was filed as active; the % refers to the signal ratio). In outline: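 A HeLa cervical cancer line expressing GR and a glucocorticoid response element-driven beta-lactamase gene is treated with compounds for 18 h; LiveBLAzer B/G FRET substrate is then applied and fluorescence read.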

Assay [7] in a line: qHTS assay to identify small molecule antagonists of the glucocorticoid receptor (GR) signaling pathway - cell viability counter screen (AID 720693). Further: nearly all actives have a fitted effect of over 55% in size. Further: potency means the concentration at half of the fitted maximal effect.
Assay [8] can be described thus: qHTS assay for identifying genotoxic compounds that show differential cytotoxicity against isogenic chicken DT40 cell lines with known DNA damage response pathways - wild type cell line (AID 743012). Further: nearly all actives have a fitted effect of over 60% in size. Further: potency means the concentration at half of the fitted maximal effect. In outline: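 300 wt DT40 cells/well; cpd (DMSO) pintool-transferred after ~0.5 h at 37 C/5% CO2; 40 h incubation; CellTiter-Glo added, 30 min RT; luminescence read.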

Assay [9] is described as follows: qHTS assay for identifying genotoxic compounds that show differential cytotoxicity against isogenic chicken DT40 cell lines with known DNA damage response pathways - Rev3 mutant cell line (AID 743014). Further: nearly all actives have a fitted effect of over 55% in size. Further: potency means the concentration at half of the fitted maximal effect.
The nature of assay [10]: qHTS assay for identifying genotoxic compounds that show differential cytotoxicity against isogenic chicken DT40 cell lines with known DNA damage response pathways - Rad54/Ku70 mutant cell line (AID 743015). Further: nearly all actives have a fitted effect of over 60% in size. Further: potency means the concentration at half of the fitted maximal effect.
Assay [11] is described as follows: qHTS assay to identify small molecule antagonists of the androgen receptor (AR) signaling pathway - cell viability counter screen (AID 743033; further: nearly all actives have a fitted effect of over 45% in size; further: potency means the concentration at half of the fitted maximal effect).
Assay [12] in a line: qHTS assay to identify small molecule antagonists of the thyroid receptor (TR) signaling pathway - cell viability counter screen (AID 743064). Further: nearly all actives have a fitted effect of over 50% in size. The gist of the method: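 Rat GH3 pituitary tumor cells stably expressing two TR response elements driving luciferase were plated, rested 4 h, then dosed with library compounds and T3 (1 nM final). After 23.5 h at 37 °C, CellTiter-Fluor was added for 30 min and fluorescence recorded.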

A short description of assay [13]: qHTS assay to identify small molecule antagonists of the thyroid receptor (TR) signaling pathway (AID 743065). Further: series mostly up to about 70 µM; nearly all actives have a fitted effect of over 55% in size. In outline:
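GH3.TRE-Luc rat pituitary cells carrying two TR response elements driving luciferase were plated for 4 h, given compound plus 1 nM T3 (final), and incubated 23.5 h at 37 C. ONE-Glo luminescence measured reporter inhibition; CellTiter-Fluor fluorescence tracked cytotoxicity.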

Assay [14] addresses Estrogen receptor (Homo sapiens) (UniProt P03372). Briefly: qHTS assay to identify small molecule agonists of the estrogen receptor alpha (ER-alpha) signaling pathway (AID 743075; calls by dose curve;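 further: HEK293 GripTite cells with ER-alpha and UAS-driven beta-lactamase reporter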).
In assay [15] the target is Nuclear receptor subfamily 1 group I member 2 (Homo sapiens) (UniProt O75469). Briefly: CYP3A4 induction through human pregnane X receptor (PXR) by small molecules, qHTS assay (AID 1346984). Further: nearly all actives have a fitted effect of over 40% in size. The gist of the method:
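Human PXR activation is tracked via CYP3A4 promoter-luciferase in DPX-2 (HepG2) cells. Compounds treat cells for 24hr at 37C, and luminescence is read after One-Glo.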

The target is the same in assay [16]. The assay can be described thus: Human pregnane X receptor (PXR) activation by small molecules, qHTS assay (AID 1346985). Further: nearly all actives have a fitted effect of over 40% in size. The gist of the method: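 DPX-2 cells (HepG2 co-transfected with a PXR response element and a CYP3A4-promoter luciferase construct) were seeded at 2,000 per well, rested 5 hr at 37C, then exposed to DMSO-dissolved compounds for 24 hr. Activation was read as luciferase luminescence.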

The target of assay [17] is Estrogen receptor (Homo sapiens) (UniProt P03372). Briefly: qHTS assay to identify small molecule agonists of the estrogen receptor alpha (ER-alpha) signaling pathway using the BG1 cell line (AID 743079). Further: nearly all actives have a fitted effect of over 20% in size.
Estrogen receptor (Homo sapiens), sequence (P03372 whole entry, looked up): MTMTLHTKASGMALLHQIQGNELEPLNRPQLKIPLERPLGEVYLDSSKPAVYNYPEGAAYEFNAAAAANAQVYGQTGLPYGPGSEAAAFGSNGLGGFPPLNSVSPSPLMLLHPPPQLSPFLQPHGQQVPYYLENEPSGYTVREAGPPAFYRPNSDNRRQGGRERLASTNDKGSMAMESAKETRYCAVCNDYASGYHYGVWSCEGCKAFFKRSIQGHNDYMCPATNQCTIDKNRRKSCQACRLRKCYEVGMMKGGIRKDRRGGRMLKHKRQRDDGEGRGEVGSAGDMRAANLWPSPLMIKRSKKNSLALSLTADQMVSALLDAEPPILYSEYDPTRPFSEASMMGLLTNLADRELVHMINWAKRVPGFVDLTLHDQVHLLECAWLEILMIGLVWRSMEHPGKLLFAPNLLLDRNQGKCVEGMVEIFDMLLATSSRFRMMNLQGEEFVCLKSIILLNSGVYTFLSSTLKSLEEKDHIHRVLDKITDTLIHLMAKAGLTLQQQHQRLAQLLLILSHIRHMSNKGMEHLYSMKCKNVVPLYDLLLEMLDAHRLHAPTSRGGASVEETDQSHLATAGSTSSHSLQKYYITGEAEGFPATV
Assay [18] deals with Peroxisome proliferator-activated receptor gamma (Homo sapiens) (UniProt P37231). The assay can be described thus: qHTS assay to identify small molecule agonists of the peroxisome proliferator-activated receptor gamma (PPARg) signaling pathway (AID 743094; active means well fitted activation curve with a large enough effect in the signal ratio in the repeat runs, not every such curve was filed as active; the % refers to the signal ratio). In outline: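 Cell-based bla reporter, HEK293H background, PPARg-driven UAS. Pre-incubation 5 h, 37C, 5% CO2. Compound 17 h, 37C. Substrate 1 h RT; fluorescence.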
Peroxisome proliferator-activated receptor gamma (Homo sapiens), sequence (P37231 whole entry, looked up): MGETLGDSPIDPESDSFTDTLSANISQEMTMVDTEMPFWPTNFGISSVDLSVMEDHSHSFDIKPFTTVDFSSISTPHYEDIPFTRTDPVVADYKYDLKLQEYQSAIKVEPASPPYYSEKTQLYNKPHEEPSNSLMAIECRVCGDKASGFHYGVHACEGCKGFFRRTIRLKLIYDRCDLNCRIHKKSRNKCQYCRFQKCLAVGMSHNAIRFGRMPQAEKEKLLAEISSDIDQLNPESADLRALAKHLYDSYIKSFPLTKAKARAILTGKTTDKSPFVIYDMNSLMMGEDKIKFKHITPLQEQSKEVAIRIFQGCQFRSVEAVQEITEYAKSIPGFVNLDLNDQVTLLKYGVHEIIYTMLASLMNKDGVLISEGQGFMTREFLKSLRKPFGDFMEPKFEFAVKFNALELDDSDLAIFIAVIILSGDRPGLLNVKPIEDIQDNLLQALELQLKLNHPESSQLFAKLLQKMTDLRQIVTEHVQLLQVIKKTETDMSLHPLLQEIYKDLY

Assay [19] can be described thus: qHTS assay for small molecule agonists of the p53 signaling pathway - cell viability (AID 651633; calls by dose curve;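 further: p53RE-bla HCT reporter cells with a stable beta-lactamase p53 reporter; series mostly up to about 83 µM; nearly all actives have a fitted effect of over 30% in size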). The gist of the method: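 p53RE-bla cells, seeded at 4,000 per well and rested 5 h at 37 C/5% CO2, received compounds in DMSO for 16 h at 37 C. CellTiter-Glo was then added, and luminescence was read after 30 min at room temperature to gauge cytotoxicity.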
Assay [20] deals with Glucocorticoid receptor (Homo sapiens) (UniProt P04150). The assay can be described thus: qHTS assay to identify small molecule antagonists of the glucocorticoid receptor (GR) signaling pathway (AID 720692; active means well fitted inhibition curve with a large enough effect in the signal ratio in the repeat runs, not every such curve was filed as active; the % refers to the signal ratio). In outline: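 GRE-bla HeLa line, dex-stimulated (5 nM final). Compound exposure 18 h, 37 C. Beta-lactamase FRET read after 2 h RT substrate.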
Glucocorticoid receptor (Homo sapiens), sequence (P04150 whole entry, looked up): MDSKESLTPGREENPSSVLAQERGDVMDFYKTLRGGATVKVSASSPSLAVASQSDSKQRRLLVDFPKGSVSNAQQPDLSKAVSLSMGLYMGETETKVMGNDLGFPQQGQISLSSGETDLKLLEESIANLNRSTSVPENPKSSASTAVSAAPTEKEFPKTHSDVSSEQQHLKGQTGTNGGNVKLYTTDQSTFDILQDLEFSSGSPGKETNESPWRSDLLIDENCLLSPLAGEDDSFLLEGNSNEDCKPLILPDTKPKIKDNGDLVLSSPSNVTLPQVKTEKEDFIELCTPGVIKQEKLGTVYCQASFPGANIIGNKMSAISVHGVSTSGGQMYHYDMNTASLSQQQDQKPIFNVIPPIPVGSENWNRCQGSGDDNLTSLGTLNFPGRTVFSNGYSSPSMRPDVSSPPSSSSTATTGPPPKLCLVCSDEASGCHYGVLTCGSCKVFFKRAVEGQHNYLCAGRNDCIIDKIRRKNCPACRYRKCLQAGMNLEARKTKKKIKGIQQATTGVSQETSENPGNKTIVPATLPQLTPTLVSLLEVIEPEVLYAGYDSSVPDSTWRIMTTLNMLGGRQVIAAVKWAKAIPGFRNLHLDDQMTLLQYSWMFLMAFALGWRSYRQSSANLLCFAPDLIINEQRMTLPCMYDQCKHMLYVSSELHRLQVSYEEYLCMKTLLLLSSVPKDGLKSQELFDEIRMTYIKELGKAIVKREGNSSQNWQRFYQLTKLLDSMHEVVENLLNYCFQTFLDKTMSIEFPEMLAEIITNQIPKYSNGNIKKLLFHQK

Inconclusive results are not listed. Active and inactive are the calls of the source. Unless noted, the call rests on the fitted dose curve; in most records, active means well fitted curve in the direction sought with a large enough effect in the repeat runs; inconclusive means weak or mixed curves; inactive means no such curve, though single readings can be large; an effect the other way counts as inactive or inconclusive.

On to `CC(=O)O[C@H]1C[C@H](O[C@H]2[C@@H](O)C[C@H](O[C@H]3[C@@H](O)C[C@H](OC4CC[C@@]5(C)[C@H](CC[C@@H]6[C@@H]5CC[C@]5(C)[C@@H](C7=CC(=O)OC7)CC[C@]65O)C4)O[C@@H]3C)O[C@@H]2C)O[C@H](C)[C@H]1O[C@@H]1O[C@H](CO)[C@@H](O)[C@H](O)[C@H]1O` (stereo partly drawn), for which the Potency entry in [1], in [3], in [5], in [6], in assay [12] and in assay [13] was “inactive” in each case. Further, the Potency result in assay [14], in assay [15] and in assay [16] was “inactive” throughout. The compound was classed as inactive in assay [2] and in assay [4]. Further, the Potency in assay [7] is 756 nM (active); in assay [8], 473 nM (active); in assay [9], 473 nM (active); in [10], 596 nM (active); in assay [11] it was 107 nM (active).

Take `CCN1C[C@]2(COC)[C@H](O)C[C@H](OC)[C@@]34[C@@H]5C[C@@]6(O)[C@H](OC(=O)c7ccccc7)[C@@H]5[C@@](OC(C)=O)([C@@H]([C@H](OC)[C@H]23)[C@@H]14)[C@@H](O)[C@@H]6OC`: the Potency entry in assay [1], in [5], in [7], in assay [8], in [9] and in assay [10] was “inactive” each time. The Potency entry in assay [11], in [12], in assay [13], in assay [14], in assay [17] and in assay [18] was “inactive” in each case. The Potency entry in assay [16] was “inactive”. The compound was called inactive in assay [4].

Consider `Cc1nnc2n1-c1ccc(Cl)cc1C(c1ccccc1Cl)=NC2`, for which the Potency result in assay [19], in assay [3], in assay [5], in [6], in assay [8] and in assay [9] was “inactive” in each case. The Potency entry in assay [10], in assay [12], in assay [13] and in assay [15] was “inactive” each time. In addition, the result in assay [2] was inactive.

As to `CN1[C@H]2CC[C@@H]1[C@@H](C(=O)O)[C@@H](OC(=O)c1ccccc1)C2`, the Potency entry in assay [1], in assay [19], in [3], in assay [5], in [9] and in assay [10] was “inactive” in each case. Moreover, the Potency entry in assay [11], in [12], in assay [13], in assay [14], in assay [17] and in [18] was “inactive” in each case. The Potency result in [15] and in assay [16] was “inactive” throughout. The compound was called inactive in [2] and in [4].

Take `C=C[C@H]1CN2CC[C@H]1C[C@@H]2[C@@H](O)c1ccnc2ccccc12`: the Potency result in assay [1], in [3], in assay [5], in assay [6], in assay [20] and in assay [7] was “inactive” throughout. The Potency result in assay [12], in assay [13], in [18], in [15] and in assay [16] was “inactive” throughout. For the same compound, the outcome in assay [2] and in assay [4] was inactive.

With `NC1=NC(=O)N2CC12` (stereo not drawn), the Potency result in assay [1], in assay [19], in [3], in assay [7], in [8] and in [9] was “inactive” in each case. In addition, the Potency entry in [10], in assay [11], in assay [12], in [13], in [14] and in assay [17] was “inactive” in each case. Besides, the Potency result in assay [18], in [15] and in [16] was “inactive” throughout. Besides, the call in [2] and in [4] was inactive.

As for `S=C(S)N1CCNCC1`, the Potency result in assay [1], in [3], in assay [6], in assay [20], in assay [7] and in [8] was “inactive” throughout. Besides, the Potency entry in assay [10], in [12], in assay [13], in [14], in [17] and in assay [18] was “inactive” throughout. The Potency entry in assay [15] and in assay [16] was “inactive” throughout. In addition, the call in [2] and in [4] was inactive.
